This note sets out measurements from ChEMBL document CHEMBL1157539, “Thousands of chemical starting points for antimalarial lead identification” (Nature, 2010).

Molecules are shown by their SMILES.

The test system of the test is Plasmodium falciparum. The experiment in a line: GSK_TCMDC: Inhibition of Plasmodium falciparum 3D7 in whole red blood cells, using parasite LDH activity as an index of growth. Test compounds present at 2uM. In kind it is functional.
As for `COc1ccccc1Nc1nc(C)cc(NCc2ccc(-n3ccnc3)cc2)n1`, the Inhibition is given as 90%. In turn, `COc1ccc(C[C@H](N)C(=O)N[C@H]2[C@@H](O)[C@H](n3cnc4c(N(C)C)ncnc43)O[C@@H]2CO)cc1` [PUROMYCIN] registered an Inhibition of 100%. With `COc1ccc(NC(=O)Nc2ccc(-c3ccccc3)cc2)cc1Cn1cnc(N2CCCNCC2)cc1=O.O=C(O)C(F)(F)F`, the Inhibition worked out at 100%.

`COc1ccc2nccc(NC(=O)N3CCC(NCCOc4cc(F)cc(F)c4)CC3)c2n1.O=C(O)C(=O)O`: the Inhibition was determined as 86%. Consider `N#Cc1cnc(Nc2ccc(Oc3ccccc3)cc2)nc1Nc1cccc(S(N)(=O)=O)c1`, for which the Inhibition was 96%.

As for `CC(=O)c1c(Nc2c(C)cc(C)cc2C)oc(C)cc1=O`, the Inhibition was 95%.

For the compound `Cc1cccc2nc(-c3ccc(-c4ccc(CN5CCOCC5)cc4)cc3)[nH]c12.O=C(O)C(F)(F)F`, the Inhibition is listed as 92%. Next, `CC1c2cccc(O)c2CCN1CCc1ccc(Cl)c(Cl)c1.Cl` (stereo not given): 100%. To `CO/C(=C\C=C\c1cc2cc(Cl)c(Cl)cc2[nH]1)C(=O)NCCCN(C)CCN(C)c1ccccc1` belongs 96%; to `O=C(Nc1ccc(-c2nc3ccccc3[nH]2)cc1)C1CCN(Cc2cccc(F)c2F)CC1`, 97%.

`NC1=NC(c2ccccc2)(c2ccccc2)C(=O)N1CCCCc1ccccc1.O=CO` returned an Inhibition of 96%. Take `O=C(/C=C/c1ccc(Cl)c(Cl)c1)NCCCCCN1CCC(NC(=O)Nc2cccc(C(F)(F)F)c2)CC1`: the Inhibition came out at 100%.

`Cc1cc2c3c(N)nc(N)nc3ccc2n1C(C)C` yielded an Inhibition of 93%. On to `CC(CCCCOCCc1ccccc1)NCC(O)c1cc(Cl)c(N)c(Cl)c1` (stereo not given), for which the Inhibition is reported as 96%. Next, `CCCC(=O)c1cnc2c(Oc3cc(Cl)ncn3)cccc2c1Nc1ccccc1C`: 99%. For `CN(CCC1CCN(C(=O)/C=C/c2ccc(Cl)c(Cl)c2)CC1)C1CCC(c2c[nH]c3ccccc23)CC1` (stereo not given), the Inhibition is listed as 87%.

As for `Br.Oc1ccc(CCNCCCCCCNCCCc2ccc(Cl)cc2)cc1O`, the Inhibition turned out to be 87%.

Compound `CCOC(=O)c1c(NC(=O)c2ccccc2)sc2c(O)c(CN(CC)CC)ccc12.Cl` came in with an Inhibition of 100%. As for `Cc1cc(Nc2ccc(C)c(C)c2)n2nc(C)nc2n1`, the Inhibition was found to be 95%. Next, `CCCc1cc(=O)[nH]c(-n2nc(C)cc2NC(=O)C(CC)c2ccccc2)n1` (stereo not given): 94%. `CC(=NNC(S)=NCCc1ccccc1)c1ccccn1` registered an Inhibition of 100%. In turn, `COc1ccccc1-c1ccc2nnc(SCC(=O)Nc3ccc4c(c3)OCCO4)n2n1` registered an Inhibition of 99%. `Cl.NC(=O)c1cnc2cc(-c3ccoc3)ccc2c1Nc1ccc(NC(=O)Nc2ccccc2Cl)cc1`: the Inhibition came out at 100%. In turn, `COc1cc(OC)cc(-c2nc3ccc(OCCN(C)C)c(C#N)c3[nH]2)c1` registered an Inhibition of 99%.

With `CC1CN(CC(O)Cn2c3ccc(Br)cc3c3cc(Br)ccc32)CC(C)O1` (stereo not given), the Inhibition is on record as 100%.

As for `O=C(CN1CCC2(CCC1=O)CC(=O)c1ccccc1O2)NCCN1CCOCC1` (stereo not given), the Inhibition is 100%. In turn, `COc1ccc2nccc([C@@H](O)CN3CCC(NC(=O)C(c4cc5ccccc5s4)N4CCN(c5ccccc5OC)CC4)CC3)c2c1` (stereo not given in full) came in with an Inhibition of 100%. On to `COc1ccc(Nc2nccc(NCC(O)c3cccc(C(F)(F)F)c3)n2)cc1` (stereo not given), for which the Inhibition was determined as 98%. Next, `COc1ccc(-c2ccc(NC(=O)c3cccc(C#N)c3)cc2)cc1CN1CCNCC1.O=C(O)C(F)(F)F`: 100%; `CCCNCCc1ccc(NS(=O)(=O)c2cccc(-c3ccc(Cl)cc3)c2)cc1.Cl`: 100%; `O=C(NC1CCCCN(Cc2ccccc2O)C1)c1cccc(Cl)c1.O=C(O)C(F)(F)F` (stereo not given): 86%. `O=C(NCc1ccccc1)c1ccc(C(=O)NCC2CNCCO2)cc1.O=C(O)C(F)(F)F` (stereo not given): the Inhibition was 92%.

For `CCCC(C)NC[C@@H](O)[C@H](Cc1ccccc1)NC(=O)c1cc(NCC)cc(N2CCCCS2(=O)=O)c1.Cl` (stereo not given in full), the Inhibition was determined as 100%. Next, `O=S(=O)(Nc1ccc(CCN2CCCCC2CCN2CCCC2)cc1)c1ccc(-c2ccccc2)cc1` (stereo not given): 98%; `COc1cccc(-c2cnc(N)c(-c3nc4cc(Cl)c(F)cc4[nH]3)c2)c1`: 100%; `N#Cc1ccccc1Sc1ccccc1C(=O)Nc1ccc2ccccc2n1`: 92%.

Take `Cc1ccccc1Nc1nc(NCCCO)c2ccccc2n1.Cl`: the Inhibition was found to be 83%. `CN(C)c1ccc(/C=C2\S/C(=N\c3ccccc3)N(c3ccccc3)C2=O)cc1[N+](=O)[O-]` gave an Inhibition of 96%. Consider `N#Cc1ccc(/C=C/C(=O)NCCCCCN2CCN(C(=O)Nc3ccc(Cl)c(C(F)(F)F)c3)CC2)cc1`, for which the Inhibition is reported as 94%. `COc1ccc2c(=O)ccn(CCN3CCC(NCc4ccc5c(n4)NC(=O)CS5)CC3)c2c1.Cl` displayed an Inhibition of 98%.

The term Inhibition denotes the change of the read-out against control, counted positive when it falls. Higher therefore signals a response far below the control.
